Data: PubChem BioAssay (NCATS)
Inconclusive results are not listed. Activity calls are given as the source filed them. Calls follow the shape of the dose curve; as a rule, active = well fitted curve in the direction sought with a large enough effect; inconclusive = small, poorly fitted or top-dose-only effect, or another doubt; inactive = no such curve, though single readings can be large; an effect the other way counts as inactive or inconclusive. Where a SMILES comes first, the peptide text is derived from it. [ ]: non-standard residue; d: D form. ξ: configuration not given here. ξTyr(βOH) = NC(C(=O)O)C(O)c1ccc(O)cc1

Experiments:
CRL-7250 = normal cell line; test: Cytotoxic Profiling of Annotated Libraries Using Quantitative High-Throughput Screening (AID 1296008); settings: Five cell lines viability, CellTiter-Glo ATP luminescence, 48-72 h; max response: active compounds read low; also: nearly all actives have a fitted effect of over 60% in size; as to max response: % is scaled to controls: 0 for no effect and ±100 for the full control effect
In short: (§1)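 Cytotoxicity was measured as CellTiter-Glo ATP luminescence, read after 10 min at room temperature. Compound treatment of the cells lasted 48 or 72 hr at 37 degrees Celsius in a qHTS format.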

HEK293 = test: as above; settings: Five cell lines viability, CellTiter-Glo ATP luminescence, 48-72 h; max response: active compounds read low
In short: as §1

HaCat [1] = test: as above; settings: Five cell lines viability, CellTiter-Glo ATP luminescence, 48-72 h; max response: active compounds read low
In short: as §1

KB-3-1 = test: as above; settings: Five cell lines viability, CellTiter-Glo ATP luminescence, 48-72 h; max response: active compounds read low
In short: as §1

NIH3T3 [2] = test: as above; settings: Five cell lines viability, CellTiter-Glo ATP luminescence, 48-72 h; max response: active compounds read low
In short: as §1

HACAT [3] = test: qHTS assay to identify novel small-molecules to repurpose for Merkel cell carcinoma treatment (AID 1296009); settings: MCC and control cell lines, CellTiter-Glo viability, 72 h; at 44.8 µM (top of the series) unless noted; also: nearly all actives have a fitted effect of over 60% in size
In short: (§2)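 After compound transfer in DMSO, plates were kept 72 hr at 37 degree celsius. Luminescent ATP signal from CellTiter-Glo served as viability measure, normalized against DMSO and no-cell controls.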

NIH3T3 [4] = test: as above; settings: MCC and control cell lines, CellTiter-Glo viability, 72 h; at 44.8 µM (top of the series) unless noted
In short: as §2

C33A = test: Primary qHTS to identify gynecologic anti-cancer compounds using libraries of approved drugs and bioactive compounds (AID 1345084); settings: Gynecologic cancer cell panel viability, ATPlite luminescence, 48 h; series mostly up to 57.5 µM; also: % is scaled to controls: 0 for no effect and ±100 for the full control effect; nearly all actives have a fitted effect of over 55% in size
In short: (§3)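 Luminescence from the ATPlite ATP-monitoring reagent indicates viable cell number; lower signal means cytotoxicity. Cells received compound 16 h after seeding and were exposed for 48 h across five concentrations.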

CAOV3 = test: as above; settings: Gynecologic cancer cell panel viability, ATPlite luminescence, 48 h; series mostly up to 57.5 µM
In short: as §3

CASKI = test: as above; settings: Gynecologic cancer cell panel viability, ATPlite luminescence, 48 h; series mostly up to 57.5 µM
In short: as §3

Es-2 = test: as above; settings: Gynecologic cancer cell panel viability, ATPlite luminescence, 48 h; series mostly up to 57.5 µM
In short: as §3

HeLa = test: as above; settings: Gynecologic cancer cell panel viability, ATPlite luminescence, 48 h; series mostly up to 57.5 µM
In short: as §3

Hek293T = test: as above; settings: Gynecologic cancer cell panel viability, ATPlite luminescence, 48 h, control line for the selectivity index; series mostly up to 57.5 µM
In short: as §3

JEG-3 = test: as above; settings: Gynecologic cancer cell panel viability, ATPlite luminescence, 48 h; series mostly up to 57.5 µM
In short: as §3

OV90 = test: as above; settings: Gynecologic cancer cell panel viability, ATPlite luminescence, 48 h; series mostly up to 57.5 µM
In short: as §3

COC(=O)c1cc(OC)cc(OC)c1C(=O)c1c(OC)cc2c(c1O)C1CCC(O)C(C)(O2)O1 (stereo not given)
inactive: outcome (CRL-7250) | max response (HEK293) 0.585% | outcome (HaCat [1]) | outcome (KB-3-1) | outcome (NIH3T3 [2]) | outcome (HACAT [3]) inactive [at 17.4 µM] | outcome (NIH3T3 [4]) inactive [at 17.4 µM] | Potency (C33A) | Potency (CAOV3) | outcome (CASKI) | Potency (Es-2) | Potency (HeLa) | Potency (Hek293T) | Potency (JEG-3) | Potency (OV90)

CC(=O)N[C@H]1[C@H](O[C@H]2CC[C@]3(C)C4CC=C5[C@@H]6CC(C)(C)CC[C@]6(C(=O)O)[C@H](O)C[C@@]5(C)[C@]4(C)CC[C@H]3C2(C)C)O[C@H](CO)[C@@H](O)[C@@H]1O (stereo not given in full)
inactive: max response (CRL-7250) -7.8% | max response (HEK293) -6.92% | outcome (HaCat [1]) | max response (KB-3-1) -6.34% | outcome (NIH3T3 [2]) | outcome (HACAT [3]) inactive [at 17.4 µM] | outcome (NIH3T3 [4]) inactive [at 17.4 µM] | Potency (C33A) | Potency (CAOV3) | outcome (CASKI) | Potency (Es-2) | Potency (HeLa) | Potency (Hek293T) | Potency (JEG-3) | Potency (OV90)

CSCC1OC(n2cnc3c(=O)[nH]cnc32)C(O)C1O (stereo not given)
inactive: max response (CRL-7250) -7.17% | max response (HEK293) -2.06% | outcome (HaCat [1]) | max response (KB-3-1) 2.69% | outcome (NIH3T3 [2]) | outcome (HACAT [3]) | outcome (NIH3T3 [4]) | Potency (C33A) | Potency (CAOV3) | outcome (CASKI) | Potency (Es-2) | Potency (HeLa) | Potency (Hek293T) | Potency (JEG-3) | Potency (OV90)

CC(C)C1NC(=O)CNC(=O)C2CCCN2C(=O)C(Cc2c[nH]c3ccccc23)NC(=O)CNC(=O)C(C(O)c2ccc(O)cc2)NC(=O)CNC1=O (stereo not given) (cyclo(G[ξTyr(βOH)]GWPGV); configuration not given here)
inactive: max response (CRL-7250) -8.12% | max response (HEK293) 1.2% | outcome (HaCat [1]) | max response (KB-3-1) 2.88% | outcome (NIH3T3 [2]) | outcome (HACAT [3]) inactive [at 17.4 µM] | outcome (NIH3T3 [4]) inactive [at 17.4 µM] | Potency (C33A) | Potency (CAOV3) | outcome (CASKI) | Potency (Es-2) | Potency (HeLa) | Potency (Hek293T) | Potency (JEG-3) | Potency (OV90)

C/C=C/C=C/C(O)=C1/C(=O)[C@]2(C)C(=O)[C@@](C)(O)[C@H]1[C@H]([C@@]1(C)OC(=O)C(C)=C1O)[C@H]2C(=O)CC/C=C/C
inactive: outcome (CRL-7250) | max response (HEK293) -3.93% | outcome (HaCat [1]) | outcome (KB-3-1) | outcome (NIH3T3 [2]) | outcome (HACAT [3]) inactive [at 17.4 µM] | outcome (NIH3T3 [4]) inactive [at 17.4 µM] | Potency (C33A) | Potency (CAOV3) | outcome (CASKI) | Potency (Es-2) | Potency (HeLa) | Potency (Hek293T) | Potency (JEG-3) | Potency (OV90)

N#Cc1cccc(-c2nc(-c3cccnc3)no2)c1
inactive: max response (CRL-7250) -3.07% | max response (HEK293) -8.6% | outcome (HaCat [1]) | outcome (KB-3-1) | outcome (NIH3T3 [2]) | outcome (HACAT [3]) inactive [at 17.4 µM] | outcome (NIH3T3 [4]) inactive [at 17.4 µM] | Potency (C33A) | Potency (CAOV3) | outcome (CASKI) | Potency (Es-2) | Potency (HeLa) | Potency (Hek293T) | Potency (JEG-3) | Potency (OV90)

COc1cc(CO)cc(OC)c1O[C@@H]1O[C@H](CO)[C@@H](O)[C@H](O)[C@H]1O
inactive: max response (CRL-7250) -11.4% | max response (HEK293) -2.97% | outcome (HaCat [1]) | max response (KB-3-1) 4.69% | outcome (NIH3T3 [2]) | outcome (HACAT [3]) | outcome (NIH3T3 [4]) | Potency (C33A) | Potency (CAOV3) | outcome (CASKI) | Potency (Es-2) | Potency (HeLa) | Potency (Hek293T) | Potency (JEG-3) | Potency (OV90)

CC(C)C1CCC(C(=O)N[C@@H](Cc2ccccc2)C(=O)O)CC1 (stereo not given in full)
inactive: outcome (CRL-7250) | max response (HEK293) 3.42% | outcome (HaCat [1]) | outcome (KB-3-1) | outcome (NIH3T3 [2]) | outcome (HACAT [3]) | outcome (NIH3T3 [4]) | Potency (C33A) | Potency (CAOV3) | outcome (CASKI) | Potency (Es-2) | Potency (HeLa) | Potency (Hek293T) | Potency (JEG-3) | Potency (OV90)

O=C(O)CC1CCC(c2ccc(NC(=O)c3nnc(Nc4ccc(F)c(F)c4)o3)cc2)CC1 (stereo not given)
inactive: max response (CRL-7250) 1.15% | max response (HEK293) 1.04% | outcome (HaCat [1]) | outcome (KB-3-1) | outcome (NIH3T3 [2]) | outcome (HACAT [3]) | outcome (NIH3T3 [4]) | Potency (C33A) | Potency (CAOV3) | outcome (CASKI) | Potency (Es-2) | Potency (HeLa) | Potency (Hek293T) | Potency (JEG-3) | Potency (OV90)

Nc1ncnc2c1c(COc1cccc(Cl)c1)nn2C1CCOCC1
inactive: max response (CRL-7250) -3.67% | max response (HEK293) -4.69% | outcome (HaCat [1]) | outcome (KB-3-1) | outcome (NIH3T3 [2]) | outcome (HACAT [3]) | outcome (NIH3T3 [4]) | Potency (C33A) | Potency (CAOV3) | outcome (CASKI) | Potency (Es-2) | Potency (HeLa) | Potency (Hek293T) | Potency (JEG-3) | Potency (OV90)

Cc1onc(-c2ccccc2Cl)c1C(=O)N(C)c1ccc(Cl)cc1
inactive: outcome (CRL-7250) | max response (HEK293) -12.8% | outcome (HaCat [1]) | max response (KB-3-1) 4.59% | outcome (NIH3T3 [2]) | outcome (HACAT [3]) | outcome (NIH3T3 [4]) | Potency (C33A) | Potency (CAOV3) | outcome (CASKI) | Potency (Es-2) | Potency (HeLa) | Potency (Hek293T) | Potency (JEG-3) | Potency (OV90)

CC(=O)O[C@@H](C[C@@H]1C=C(C)C(=O)O1)[C@H](C)[C@H]1CCC2[C@@]3(C)CC[C@H](O[C@@H]4O[C@H](CO)[C@@H](O)[C@H](O)[C@H]4O[C@@H]4O[C@@H](C)[C@H](O)[C@@H](O)[C@H]4O)C(C)(C)C3CC[C@@]2(C)[C@@]12COC(=O)C2 (stereo not given in full)
inactive: outcome (CRL-7250) | max response (HEK293) -15.8% | outcome (HaCat [1]) | max response (KB-3-1) 1.23% | outcome (NIH3T3 [2]) | outcome (HACAT [3]) inactive [at 9.27 µM] | outcome (NIH3T3 [4]) inactive [at 9.27 µM] | activity change, negative = cytotoxicity (C33A) 13.5% [at 11.6 µM] | activity change, negative = cytotoxicity (CAOV3) 4.91% [at 11.6 µM] | activity change, negative = cytotoxicity (CASKI) 4.88% [at 11.6 µM] | activity change, negative = cytotoxicity (Es-2) 8.74% [at 11.6 µM] | activity change, negative = cytotoxicity (HeLa) 5.41% [at 11.6 µM] | activity change, negative = cytotoxicity (Hek293T) 15.9% [at 11.6 µM] | activity change, negative = cytotoxicity (JEG-3) -9.52% [at 11.6 µM] | activity change, negative = cytotoxicity (OV90) 15.4% [at 11.6 µM]
